According to ChEMBL document CHEMBL3988442, “University of Dundee, Small-Polar-MMV Screening Library” (2021):
For some of these results: Potency and affinity values are given separately.

Assays:
Set-up in all cases: scale not given: direction of the effect not stated beside the values
[1] = target: Protein translocase subunit SecA (Escherichia coli (strain K12)) (UniProt P10408); test: Assay to Identify E. coli SecA ATPase Inhibitors; assay type: functional; conditions: 30 µM
[2] = target: T1, Ubiquitin-activating enzyme e1, putative (Leishmania donovani (strain BPK282A1)) (UniProt E9BSI1); test: Leishmania donovani Ubiquitin Activating Enzyme (LdE1); assay type: functional; conditions: 30 µM
T1 sequence (whole entry): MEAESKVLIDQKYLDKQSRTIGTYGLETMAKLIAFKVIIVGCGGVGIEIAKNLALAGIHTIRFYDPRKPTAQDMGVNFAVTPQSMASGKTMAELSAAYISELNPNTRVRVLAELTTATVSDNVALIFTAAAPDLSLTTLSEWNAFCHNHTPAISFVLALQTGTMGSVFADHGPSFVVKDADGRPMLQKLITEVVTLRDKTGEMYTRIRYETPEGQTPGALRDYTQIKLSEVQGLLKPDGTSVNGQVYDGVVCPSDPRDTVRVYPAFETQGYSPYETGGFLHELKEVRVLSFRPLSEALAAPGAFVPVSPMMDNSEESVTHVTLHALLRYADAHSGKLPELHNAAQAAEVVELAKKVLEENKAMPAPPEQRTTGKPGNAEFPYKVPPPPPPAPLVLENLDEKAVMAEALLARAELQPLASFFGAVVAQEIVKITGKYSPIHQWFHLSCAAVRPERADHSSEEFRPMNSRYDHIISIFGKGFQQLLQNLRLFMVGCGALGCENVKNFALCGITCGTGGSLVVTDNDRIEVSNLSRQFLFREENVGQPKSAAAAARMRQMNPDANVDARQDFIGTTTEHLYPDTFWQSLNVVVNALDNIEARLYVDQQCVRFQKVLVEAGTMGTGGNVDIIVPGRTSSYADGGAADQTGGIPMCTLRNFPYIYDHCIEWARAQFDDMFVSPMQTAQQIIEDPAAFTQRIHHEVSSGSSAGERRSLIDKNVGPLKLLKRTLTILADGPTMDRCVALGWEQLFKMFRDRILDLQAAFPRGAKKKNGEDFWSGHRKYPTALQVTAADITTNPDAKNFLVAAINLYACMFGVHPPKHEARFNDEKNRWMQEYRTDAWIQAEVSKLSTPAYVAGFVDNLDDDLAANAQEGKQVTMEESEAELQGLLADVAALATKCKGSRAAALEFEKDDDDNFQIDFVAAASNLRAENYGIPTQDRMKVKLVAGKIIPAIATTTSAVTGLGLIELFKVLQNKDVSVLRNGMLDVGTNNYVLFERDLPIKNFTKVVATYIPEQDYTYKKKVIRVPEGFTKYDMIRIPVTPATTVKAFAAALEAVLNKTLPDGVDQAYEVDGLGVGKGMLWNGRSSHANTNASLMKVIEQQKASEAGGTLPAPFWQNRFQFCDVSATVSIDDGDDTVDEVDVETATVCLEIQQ

[3] = target: Sialic acid-binding Ig-like lectin 9 (Homo sapiens) (UniProt Q9Y336); test: Hs-Siglec9 ALPHAscreen SOP 20170721; conditions: 10 µM
[4] = test system: Trypanosoma cruzi; test: Trypanosoma cruzi phosphomannomutase and mannose-1-phosphate guanylyltransferase assay; assay type: functional; conditions: 10 µM
[5] = target: T2, Arginase-2, mitochondrial (Homo sapiens) (UniProt P78540); test: in vitro enzyme assay to detect the production of urea directly proportional to the activity of Arginase II; assay type: functional; conditions: 33.3 µM; further: in the data most compounds retested in dose-response had high values
T2 sequence (whole entry): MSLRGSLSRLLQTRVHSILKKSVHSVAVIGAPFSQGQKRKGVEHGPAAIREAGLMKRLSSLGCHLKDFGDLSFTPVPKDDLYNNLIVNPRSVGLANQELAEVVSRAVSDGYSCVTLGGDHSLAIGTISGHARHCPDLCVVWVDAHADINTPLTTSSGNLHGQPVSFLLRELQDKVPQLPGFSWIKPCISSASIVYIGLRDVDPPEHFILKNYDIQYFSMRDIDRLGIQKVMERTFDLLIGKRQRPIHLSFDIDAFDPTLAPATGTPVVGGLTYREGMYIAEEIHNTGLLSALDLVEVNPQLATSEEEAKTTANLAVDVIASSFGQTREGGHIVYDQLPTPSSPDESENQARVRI

[6] = target: T3, Proteasome subunit beta (Trypanosoma cruzi) (UniProt O96673); test: Trypanosoma cruzi proteasome chymotrypsin-like activity (TcProtChymo) assay.; further: in the data most compounds retested in dose-response had high values; assay type: functional; conditions: 9.37 µM
T3 sequence (whole entry): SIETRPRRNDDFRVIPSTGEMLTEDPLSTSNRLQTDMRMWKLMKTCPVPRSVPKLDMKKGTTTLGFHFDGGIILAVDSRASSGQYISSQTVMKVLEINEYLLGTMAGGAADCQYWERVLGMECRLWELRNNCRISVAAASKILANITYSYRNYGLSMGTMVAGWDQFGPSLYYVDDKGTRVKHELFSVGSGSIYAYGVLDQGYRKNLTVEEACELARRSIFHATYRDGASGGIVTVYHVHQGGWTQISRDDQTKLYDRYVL

[7] = species: Homo sapiens; test: To identify inhibition of the IFN signalling (Jak-Stat) pathway via expression of an eGFP reporter gene under the control of an IFN-stimulated response element (ISRE) containing MxA promoter.; assay type: functional; conditions: 30 µM
[8] = target: T4, Tyrosyl-tRNA synthetase, putative (Trypanosoma cruzi (strain CL Brener)) (UniProt Q4DSP6); test: Trypanosoma cruzi tyrosyl tRNA synthetase (TcYRS) _High Tyrosine SOP; assay type: functional; conditions: 30 µM; further: in the data most compounds retested in dose-response had high values
T4 sequence (whole entry): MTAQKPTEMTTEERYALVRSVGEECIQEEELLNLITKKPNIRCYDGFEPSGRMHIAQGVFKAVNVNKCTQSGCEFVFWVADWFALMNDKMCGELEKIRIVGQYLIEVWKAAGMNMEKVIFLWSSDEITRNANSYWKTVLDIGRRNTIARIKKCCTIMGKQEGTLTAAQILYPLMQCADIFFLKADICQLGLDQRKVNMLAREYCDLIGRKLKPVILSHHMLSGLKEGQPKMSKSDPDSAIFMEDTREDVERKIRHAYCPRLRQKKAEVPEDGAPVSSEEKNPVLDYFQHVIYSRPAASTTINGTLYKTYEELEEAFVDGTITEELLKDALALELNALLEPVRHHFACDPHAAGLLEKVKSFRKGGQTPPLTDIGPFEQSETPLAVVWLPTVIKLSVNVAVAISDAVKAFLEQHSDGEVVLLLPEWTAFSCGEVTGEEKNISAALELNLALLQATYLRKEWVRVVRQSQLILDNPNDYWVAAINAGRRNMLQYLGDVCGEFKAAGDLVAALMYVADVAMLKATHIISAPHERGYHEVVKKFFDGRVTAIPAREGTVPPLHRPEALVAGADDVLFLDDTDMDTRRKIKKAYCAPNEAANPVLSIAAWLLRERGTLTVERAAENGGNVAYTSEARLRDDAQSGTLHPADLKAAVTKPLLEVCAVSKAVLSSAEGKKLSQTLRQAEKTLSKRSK

[9] = target: T4, Tyrosyl-tRNA synthetase, putative (Trypanosoma cruzi (strain CL Brener)); test: Trypanosoma cruzi tyrosyl tRNA synthetase (TcYRS) SOP; assay type: functional; conditions: 30 µM
[10] = target: Chromo domain-containing protein 1 (Saccharomyces cerevisiae (strain ATCC 204508 / S288c) (Baker's yeast)) (UniProt P32657); test: ScCHD-1 Enzyme Inhibition Assay; assay type: functional; conditions: 30 µM; further: in the data most compounds retested in dose-response had high values
Chain of Chromo domain-containing protein 1 (Saccharomyces cerevisiae (strain ATCC 204508 / S288c) (Baker's yeast)) (P32657 whole entry, the tested form may be a part): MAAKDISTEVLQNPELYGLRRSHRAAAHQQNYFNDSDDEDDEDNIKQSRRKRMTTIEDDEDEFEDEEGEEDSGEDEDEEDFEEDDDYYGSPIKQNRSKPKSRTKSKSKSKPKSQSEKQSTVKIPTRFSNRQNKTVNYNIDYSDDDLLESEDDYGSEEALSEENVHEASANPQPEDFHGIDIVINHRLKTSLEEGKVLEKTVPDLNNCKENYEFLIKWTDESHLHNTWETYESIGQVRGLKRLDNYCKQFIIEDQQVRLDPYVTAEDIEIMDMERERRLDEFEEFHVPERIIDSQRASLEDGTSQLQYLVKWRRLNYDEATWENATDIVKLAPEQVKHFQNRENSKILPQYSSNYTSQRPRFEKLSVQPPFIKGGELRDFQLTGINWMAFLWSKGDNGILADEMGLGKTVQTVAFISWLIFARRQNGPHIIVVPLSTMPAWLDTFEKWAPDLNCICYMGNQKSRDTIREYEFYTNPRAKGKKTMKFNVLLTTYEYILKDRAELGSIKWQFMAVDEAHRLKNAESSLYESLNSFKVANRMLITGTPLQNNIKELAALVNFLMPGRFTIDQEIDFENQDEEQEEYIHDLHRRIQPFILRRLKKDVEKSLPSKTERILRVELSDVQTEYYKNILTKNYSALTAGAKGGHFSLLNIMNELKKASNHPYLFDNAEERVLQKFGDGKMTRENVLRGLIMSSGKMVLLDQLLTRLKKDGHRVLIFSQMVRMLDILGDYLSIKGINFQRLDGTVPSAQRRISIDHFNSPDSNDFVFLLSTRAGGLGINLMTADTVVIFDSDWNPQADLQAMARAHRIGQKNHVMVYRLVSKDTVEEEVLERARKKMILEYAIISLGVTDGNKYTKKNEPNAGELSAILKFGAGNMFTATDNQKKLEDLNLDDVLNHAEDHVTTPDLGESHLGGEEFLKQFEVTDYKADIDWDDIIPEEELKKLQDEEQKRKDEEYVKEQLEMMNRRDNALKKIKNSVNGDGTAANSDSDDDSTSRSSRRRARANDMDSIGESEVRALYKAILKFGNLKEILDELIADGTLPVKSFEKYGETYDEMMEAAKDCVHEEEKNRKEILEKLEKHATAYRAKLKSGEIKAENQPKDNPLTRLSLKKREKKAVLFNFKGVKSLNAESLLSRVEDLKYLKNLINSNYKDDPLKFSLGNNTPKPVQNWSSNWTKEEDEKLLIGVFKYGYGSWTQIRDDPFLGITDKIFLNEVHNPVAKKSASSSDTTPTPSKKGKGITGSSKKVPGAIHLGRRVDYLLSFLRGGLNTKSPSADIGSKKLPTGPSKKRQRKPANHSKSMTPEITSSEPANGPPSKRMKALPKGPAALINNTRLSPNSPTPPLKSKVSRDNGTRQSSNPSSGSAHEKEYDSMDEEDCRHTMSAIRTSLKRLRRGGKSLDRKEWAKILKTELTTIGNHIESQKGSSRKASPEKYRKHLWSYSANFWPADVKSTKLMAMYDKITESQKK

Chain of Sialic acid-binding Ig-like lectin 9 (Homo sapiens) (Q9Y336 whole entry): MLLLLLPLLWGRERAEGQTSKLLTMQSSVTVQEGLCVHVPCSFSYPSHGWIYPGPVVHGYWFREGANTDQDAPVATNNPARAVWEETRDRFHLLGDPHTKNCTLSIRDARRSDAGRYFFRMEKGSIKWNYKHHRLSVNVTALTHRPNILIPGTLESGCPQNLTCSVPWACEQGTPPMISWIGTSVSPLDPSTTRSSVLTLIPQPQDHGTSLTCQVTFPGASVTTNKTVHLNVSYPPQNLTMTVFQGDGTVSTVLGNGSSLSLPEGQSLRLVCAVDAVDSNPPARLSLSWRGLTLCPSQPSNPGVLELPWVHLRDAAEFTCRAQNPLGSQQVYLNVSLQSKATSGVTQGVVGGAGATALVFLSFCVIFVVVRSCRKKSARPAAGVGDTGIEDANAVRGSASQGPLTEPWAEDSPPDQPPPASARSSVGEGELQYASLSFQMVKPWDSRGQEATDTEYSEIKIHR
Chain of Protein translocase subunit SecA (Escherichia coli (strain K12)) (P10408 whole entry): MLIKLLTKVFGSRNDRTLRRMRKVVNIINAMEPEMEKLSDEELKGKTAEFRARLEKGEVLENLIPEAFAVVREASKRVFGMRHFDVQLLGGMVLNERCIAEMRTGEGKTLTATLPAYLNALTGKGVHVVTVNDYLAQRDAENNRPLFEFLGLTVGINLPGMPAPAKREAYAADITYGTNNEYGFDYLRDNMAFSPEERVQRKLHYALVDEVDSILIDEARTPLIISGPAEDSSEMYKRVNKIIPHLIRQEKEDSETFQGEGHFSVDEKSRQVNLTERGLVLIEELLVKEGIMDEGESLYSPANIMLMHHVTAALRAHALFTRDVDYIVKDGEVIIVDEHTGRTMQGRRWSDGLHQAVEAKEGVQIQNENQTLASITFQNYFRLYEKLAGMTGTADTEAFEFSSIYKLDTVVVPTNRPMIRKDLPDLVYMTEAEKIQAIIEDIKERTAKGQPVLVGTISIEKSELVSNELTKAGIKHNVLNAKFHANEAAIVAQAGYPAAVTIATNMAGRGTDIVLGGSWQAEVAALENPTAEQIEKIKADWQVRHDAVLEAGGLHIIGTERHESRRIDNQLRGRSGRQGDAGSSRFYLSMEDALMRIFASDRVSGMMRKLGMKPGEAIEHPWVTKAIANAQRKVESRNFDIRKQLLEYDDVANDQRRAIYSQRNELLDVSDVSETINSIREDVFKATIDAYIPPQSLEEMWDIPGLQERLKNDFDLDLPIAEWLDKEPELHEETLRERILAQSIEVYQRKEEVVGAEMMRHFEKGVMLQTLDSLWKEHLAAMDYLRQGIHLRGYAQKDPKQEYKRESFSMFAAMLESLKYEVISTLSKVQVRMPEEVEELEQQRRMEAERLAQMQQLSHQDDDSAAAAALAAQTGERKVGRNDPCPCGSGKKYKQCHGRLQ

SMILES	Percent Effect [1]	Percent Effect [2]	Percent Effect [3]	Percent Effect [4]	Percent Effect [5]	Percent Effect [6]	Percent Effect [7]	Percent Effect [8]	Percent Effect [9]	Percent Effect [10]
NC(=O)CC1CCN(C(=O)NCc2ccccc2-n2cccn2)CC1	-5.04%	21.3%	5.25%	-0.602%	-1.77%	9.41%	15%	7.89%	15.4%	-10.3%
O=C(CCC1CCN(Cc2ncc[nH]2)CC1)Nc1ccccc1Cl	-2.38%	-5.41%	-2.45%	-0.291%	-2.45%	8.56%	0.831%	-0.532%	0%	4.74%
Cc1cnn(CC2CN(CC(=O)NCc3ccccn3)CCO2)c1 (stereo not given)	-3.5%	8%	4.57%	4.62%	-4.88%	5.17%	2.48%	3.68%	10.3%	-8.5%
CCCN(CC)C(=O)c1cc2c(c3ccccc3n2C)n1C(=O)N(C)C	-6.54%	11.7%	4.77%	0.292%	4.05%	6.27%	-7.65%	6.84%	10.3%	-0.293%
CN(C)Cc1ccc(C2CCCCN2C(=O)c2cc(C3CC3)n[nH]2)cc1 (stereo not given)	-11.5%	-2.7%	0.279%	-2.23%	-1.05%	11.3%	19.7%	5.85%	9.76%	-0.312%
Cc1ccc(CNC(=O)CN2CCCC(Cn3cncn3)C2)s1 (stereo not given)	0.165%	21.3%	-6.68%	3.61%	3.99%	22.3%	-8.31%	4.74%	12.8%	-11.2%
O=C(c1ccc(F)cc1Cl)N1CCC(Nc2cccnn2)CC1	-3.11%	18.2%	7.17%	5.41%	-4.71%	7.37%	15.6%	5.88%	18.8%	-15.5%
COCc1nc(C(=O)NS(=O)(=O)c2cc(F)ccc2F)cs1	-3.64%	-2.56%	-5.81%	-1.41%	-1.64%	-0.939%	22.9%	-0.478%	-6.02%	4.47%
Cn1cnc2c1CCN(Cc1cccc(OCC(N)=O)c1)C2	-0.391%	15.4%	-8.42%	7.42%	2.46%	15.3%	23.1%	3.35%	18.1%	-7.71%
Cc1nc[nH]c1CN1CCN(C(=O)c2cccs2)[C@H]2CS(=O)(=O)C[C@H]21	-6.02%	2.7%	2.06%	-2.81%	3.85%	4.62%	5.03%	4.79%	14.6%	-2.09%
